13 compounds from PubChem BioAssay can be followed below.

The other results are listed elsewhere or left out. Records with an inconclusive call do not appear. A number with no mark means an inactive call. Activity calls are given as the source filed them.

The target of test [1] is Solute carrier family 12 member 5 (Homo sapiens) (UniProt Q9H2X9). The test is described as follows: retest of KCC2 transport modulators without sodium – cell-based, HEK293 KCC2, thallium flux, secondary assay, confirmation (AID 1713;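 active means thallium flux slope above the same plate's solvent-only control mean plus 3 SD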). The settings on record: FluoZin2 fluorescence, at 10 µM, active compounds read high.
A short description of another test: PubChem AID 1714.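 Further: raw slope of fluorescence over initial fluorescence between 10 and 20 s after thallium.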 To be noted: HEK293-KCC2 + bumetanide/ouabain, thallium flux FluoZin2; at 10 µM; active compounds read high.
The target of test [2] is Solute carrier family 12 member 5 (Homo sapiens) (UniProt Q9H2X9). Briefly: modulation of KCC2 thallium flux in HEK cells – cell-based, ouabain, retest, confirmation (AID 1717;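 active means thallium flux slope beyond 3 SD from same-plate DMSO control mean in most replicates, usually higher, sometimes lower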;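 further: slope of initial-normalized fluorescence between seconds 10 and 20 after thallium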). The settings on record: HEK293-KCC2, thallium flux FluoZin2 fluorescence, at 10 µM, bidirectional: low = inhibitor, high = activator.
Test [3] can be described thus: native HEK Tl+ uptake effects, second counter-screen – HEK cells, counterscreen 2, counter-screen for KCC2 modulator project, confirmation (AID 1718).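 Further: run without ouabain in cells lacking the KCC2 cotransporter; slope of fluorescence scaled to its starting value between 10 and 20 s.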 To be noted: HEK293 parental, thallium flux FluoZin-2 fluorescence slope; at 10 µM. (A counterscreen serves to expose hits that act by an unwanted route or on another target.)
The nature of test [4]: compound effects on native HEK Tl+ uptake – HEK cells, counterscreen 1, counter-screen for KCC2 modulator project, confirmation (AID 1716;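 active means thallium flux rate significantly above the same plate's solvent-only control wells, beyond their mean plus 3 SD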). To be noted: HEK293 parental cells, thallium flux FluoZin2, ouabain; at 10 µM; baseline-ratio fluorescence slope, 10–20 s after thallium.
Test [5] has as its target Solute carrier family 12 member 5 (Homo sapiens) (UniProt Q9H2X9). The test is described as follows: retest of KCC2 transport modulation, ouabain-free – cell-based, HEK293 KCC2, thallium flux, FluoZin2, secondary assay 2, confirmation (AID 1715;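 active means thallium flux slope more than 3 SD above or below the plate's solvent-only control mean, mostly below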;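 further: raw slope with 0.1% DMSO as baseline and bumetanide as block control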). To be noted: HEK293-KCC2, thallium flux FluoZin2 fluorescence; at 10 µM; actives lie on both sides; F/F0 rise rate, 10–20 s post-thallium.

Solute carrier family 12 member 5 (Homo sapiens), sequence (Q9H2X9 whole entry, looked up): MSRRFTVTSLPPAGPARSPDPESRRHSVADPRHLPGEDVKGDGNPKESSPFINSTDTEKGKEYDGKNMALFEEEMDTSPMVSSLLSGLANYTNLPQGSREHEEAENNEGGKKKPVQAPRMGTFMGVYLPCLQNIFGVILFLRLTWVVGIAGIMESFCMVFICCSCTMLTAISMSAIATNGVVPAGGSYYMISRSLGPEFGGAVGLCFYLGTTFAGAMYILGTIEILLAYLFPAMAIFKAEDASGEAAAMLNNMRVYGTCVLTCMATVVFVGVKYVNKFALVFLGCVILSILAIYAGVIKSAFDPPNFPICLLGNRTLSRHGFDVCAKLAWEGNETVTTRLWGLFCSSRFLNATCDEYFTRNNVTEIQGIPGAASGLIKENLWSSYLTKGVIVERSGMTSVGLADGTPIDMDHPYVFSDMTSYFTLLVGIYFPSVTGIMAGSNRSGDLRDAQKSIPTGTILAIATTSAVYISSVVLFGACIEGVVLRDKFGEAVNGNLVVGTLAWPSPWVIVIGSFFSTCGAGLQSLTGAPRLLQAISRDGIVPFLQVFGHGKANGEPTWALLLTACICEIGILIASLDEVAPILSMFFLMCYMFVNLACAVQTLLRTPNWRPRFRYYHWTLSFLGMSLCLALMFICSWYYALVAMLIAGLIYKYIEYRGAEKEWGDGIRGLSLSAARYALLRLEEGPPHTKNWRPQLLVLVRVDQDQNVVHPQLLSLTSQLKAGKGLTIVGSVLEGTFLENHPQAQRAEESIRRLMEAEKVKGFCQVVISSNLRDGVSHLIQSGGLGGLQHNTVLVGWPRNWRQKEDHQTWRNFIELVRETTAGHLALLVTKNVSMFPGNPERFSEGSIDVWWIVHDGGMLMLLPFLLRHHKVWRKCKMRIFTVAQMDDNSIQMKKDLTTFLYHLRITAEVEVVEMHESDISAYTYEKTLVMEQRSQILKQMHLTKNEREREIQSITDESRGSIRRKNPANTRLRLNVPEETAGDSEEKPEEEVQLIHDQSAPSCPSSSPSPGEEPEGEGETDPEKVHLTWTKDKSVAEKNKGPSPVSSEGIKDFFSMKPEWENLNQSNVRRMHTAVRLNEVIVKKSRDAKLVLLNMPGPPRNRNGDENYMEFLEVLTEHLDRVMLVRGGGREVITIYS

As for `CCCCn1c(=S)[nH]c2ncccc2c1=O`, the normalised thallium flux (F/F0 slope) in test [1] was 0.0429 (active). Also, the normalized thallium flux in “PubChem AID 1714” is 0.12 (active). Besides, the raw Tl+ flux slope (below DMSO = inhibition, above = activation) in test [2] is 0.0884 (active). In addition, the thallium flux slope in test [3] was 0.0266 (active).
As for `O=C(Nc1ccn(Cc2ccccc2)n1)c1cccc(F)c1`, the normalised thallium flux (F/F0 slope) in test [1] is 0.00622. In addition, the normalized thallium flux in “PubChem AID 1714” is 0.00499. The thallium flux rate (normalised fluorescence) in test [4] is 0.00698. Further, the raw Tl+ flux slope (below DMSO = inhibition, above = activation) in test [2] is 0.017 (active). The thallium flux slope in test [3] was 0.00931.
In the same order, the values of `Cc1cc(C)c2cc(CN(Cc3cccs3)Cc3nnnn3CC3CCCO3)c(=O)[nH]c2c1` (centres undefined) are 0.0146, 0.0043, 0.00572 (active), 0.0137 (active) and 0.00821.
`Cn1c(CCCOc2ccc(Cl)cc2Cl)n[nH]c1=S`: the normalised thallium flux (F/F0 slope) in test [1] was 0.00558. Besides, the normalized thallium flux is 0.00856 (active) in the test “PubChem AID 1714” and 0.0217 (active) in test [5]. For the same compound, the raw Tl+ flux slope (below DMSO = inhibition, above = activation) in test [2] is 0.0131 (active). In addition, in test [3], the thallium flux slope was 0.00939.
As for `Cc1ccc(C)c(NC(=S)NNC(=S)Nc2ccc(C(C)C)cc2)c1`, the normalised thallium flux (F/F0 slope) in test [1] is 0.0145. Also, the normalized thallium flux in the test “PubChem AID 1714” was 0.00979 (active). Also, in test [4], the thallium flux rate (normalised fluorescence) was 0.0112 (active). The raw Tl+ flux slope (below DMSO = inhibition, above = activation) in test [2] is 0.0152 (active). Moreover, in test [3], the thallium flux slope is 0.0121.
As for `COc1cccc2sc(Nc3nc(C)c(C(C)=O)s3)nc12`, in test [1], the normalised thallium flux (F/F0 slope) was 0.00922. For the same compound, the results for the normalized thallium flux (in “PubChem AID 1714”; in test [5]) were 0.0124 (active) and 0.0359, respectively. Also, the raw Tl+ flux slope (below DMSO = inhibition, above = activation) in test [2] was 0.0215. In addition, in test [3], the thallium flux slope was 0.0124.
Turning to `CC(C)n1cnc2c(Nc3cccc(Cl)c3)nc(N(CCO)CCCO)nc21`, in test [1], the normalised thallium flux (F/F0 slope) is 0.00575. Also, the normalized thallium flux was 0.00472 in “PubChem AID 1714” and 0.0232 (active) in test [5]. Moreover, in test [4], the thallium flux rate (normalised fluorescence) was 0.0075. Further, the thallium flux slope in test [3] is 0.0113.
Regarding `Fc1ccc(COc2cccc(-c3n[nH]c(=S)o3)c2)cc1`, the normalised thallium flux (F/F0 slope) in test [1] was 0.0171. Further, the normalized thallium flux in the test “PubChem AID 1714” is 0.101 (active). For the same compound, the thallium flux rate (normalised fluorescence) in test [4] is 0.0348 (active). Moreover, the raw Tl+ flux slope (below DMSO = inhibition, above = activation) in test [2] is 0.042 (active). The thallium flux slope in test [3] is 0.0338 (active).
In the same order, the values of `O=C(Nc1ccc2oc(-c3ccccc3F)nc2c1)c1ccco1` are 0.0157, 0.00477, 0.00696, 0.0137 and 0.00945.
Consider `CSc1ncnc2sc(C)c(C)c12`, for which, in test [1], the normalised thallium flux (F/F0 slope) was 0.00741. Besides, the figures for the normalized thallium flux (in “PubChem AID 1714”; in test [5]) were 0.0121 (active) and 0.0306, respectively. The thallium flux rate (normalised fluorescence) in test [4] was 0.0146 (active). Besides, in test [3], the thallium flux slope was 0.0129 (active).
For the compound `CCCCC(CC)CNC(=O)C(=O)C1C(=O)Nc2ccccc21` (centres undefined), the normalised thallium flux (F/F0 slope) in test [1] is 0.0112. Also, the normalized thallium flux in the test “PubChem AID 1714” is 0.0356 (active); in test [5], 0.0322. In test [2], the raw Tl+ flux slope (below DMSO = inhibition, above = activation) was 0.0309 (active). Moreover, the thallium flux slope in test [3] is 0.0126.
In the same order, the values of `COc1ccccc1N1CCN(C(=O)CSc2ncnc3c2cnn3-c2ccc(C)c(C)c2)CC1` are 0.00591, 0.00504, 0.029, 0.0176 and 0.0103.
For `COc1cccc(NC(=S)NC(=O)c2c(Cl)c(C)nn2C)c1`, in test [1], the normalised thallium flux (F/F0 slope) was 0.0264 (active). The normalized thallium flux in the test “PubChem AID 1714” was 0.063 (active). Besides, the thallium flux rate (normalised fluorescence) in test [4] is 0.0727 (active). The raw Tl+ flux slope (below DMSO = inhibition, above = activation) in test [2] is 0.066 (active). The thallium flux slope in test [3] is 0.0309 (active).
